An excerpt weighted towards active compounds, which were near 13% of everything screened.
HCV inh: qHTS Assay for Inhibitors of Hepatitis C Virus (HCV) | Potency, µM (top dose mostly 41.8 µM), without a hit: at the top dose activity change, negative = inhibition, hits mostly inhibitors | Huh7.5.1 HCVcc-Cre infection, luciferase reporter, 44 h | actives 3.4% (n = 340,000) | AID 651820, 2012; active = well fitted inhibition curve with a large enough effect; inconclusive = small, poorly fitted or top-dose-only effect, or another doubt; inactive = no such curve, though single readings can be large or run the other way; note: potency is the fitted concentration of half-maximal effect; % is set by controls: 0 for no effect and ±100 for the full control effect
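Cells seeded at 1,000/well and cultured 4 h, then compounds added followed by HCVcc-Cre virus (~0.5 moi). After 44 h further culture, luciferase substrate was added, plates held 15 min at room temperature, and luminescence read for 15 sec.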
CHX counter: Cycloheximide Counterscreen for Small Molecule Inhibitors of Shiga Toxin. actives 12% (n = 300,000). max response, %. cell reporter, cycloheximide protein synthesis inhibition counterscreen; in the data active = max response mostly above about 13%, no sharp cut-off; inactive = mostly below about 14%; note: read at 38.3 µM for the half of the compounds with a filed dose; 0% is about no effect
FMDV inh: High Throughput Screening for Foot and Mouth Disease Virus Antivirals. FMDV antiviral cell-based qHTS. Potency, µM (series often up to 57.9 µM), inactives show at the highest dose activity change, negative = inhibition, actives largely listed as inhibitors. actives 1.2% (n = 410,000); calls by dose curve; tested in HEK293T cells; note: read-out not given here; potency is the fitted concentration of half-maximal effect; % is set by controls: 0 for no effect and ±100 for the full control effect; nearly all actives have a fitted effect of over 45% in size
MARV entry inh: qHTS for inhibitors of binding or entry into cells for Marburg Virus; actives 1.8% (n = 300,000); Potency, µM (series often up to 37.8 µM), for the others: top-dose activity change, negative = inhibition, usual class: inhibitors; Marburg virus pseudotyped entry inhibition, cell reporter; calls by dose curve; tested in HEK293 cells; note: potency is the fitted concentration of half-maximal effect; % is set by controls: 0 for no effect and ±100 for the full control effect
Shiga toxin inh: A qHTS for Small Molecule Inhibitors of Shiga Toxin; Vero cells, Shiga toxin protein synthesis inhibition reporter; inhibition, % at 38.7 µM; actives 9.2% (n = 290,000); AID 2315, 2010; in the data active = inhibition mostly above about 28%, no sharp cut-off; inactive = mostly below about 43%; note: 0% is about no effect
LASV entry inh: qHTS for Inhibitors of binding or entry into cells for Lassa Virus; Lassa virus pseudotype entry inhibition, cell reporter; Potency, µM (titrated, usually from 37.9 µM), without a hit: at the highest dose activity change, negative = inhibition, hits mostly inhibitors; actives 1.2% (n = 300,000); calls by dose curve; tested in HEK293 cells; note: potency is the fitted concentration of half-maximal effect; % is set by controls: 0 for no effect and ±100 for the full control effect; nearly all actives have a fitted effect of over 50% in size
An asterisk follows results filed as active; ? = inconclusive; nt = no result shown; + = active, no number; ! = not confirmed by another sample; [ ] = remark or other dose.

SMILES | HCV inh | CHX counter | FMDV inh | MARV entry inh | Shiga toxin inh | LASV entry inh
COc1ccc(-c2ccc(CCC(=O)O)n2-c2ccccc2O)cc1 | 9% | 47* | 38% | -11%[46.1 µM] | 79* | -7%[46.1 µM]
C/C(N)=C(/C#N)C(=O)CSc1nc2cc(Cl)ccc2s1 | 8.9µM* | 24* | -27% | 2% | + | 68%[14.3 µM]
CN(C)S(=O)(=O)c1cccc(NC(=S)N/N=C/c2cc(Br)ccc2O)c1 | -22% | 14 | ? | 10µM* | 28 | ?
Cc1nn(-c2ccccc2)c(C)c1C(=O)OC(C)C(=O)NC1CCCCC1C (stereo unspecified) | 11µM* | nt | ? | nt | nt | nt
Cc1cccc2c1NC(=O)/C2=C\C(=O)c1cccs1 | 30% | 15* | ? | ? | -7 | ?
COc1cc2c(cc1OC)C(C)N(C(=O)Nc1ccccc1)CC2 (stereo unspecified) | ? | -9 | -18% | ? | -6 | -20%
COc1cccc(C2c3[nH]c4ccccc4c3C[C@H]3C(=O)N(CCCO)CC(=O)N23)c1OC (stereo partly specified) | 4% | 0 | 3% | nt | 13 | nt
Cn1c(/C(C#N)=C/c2ccc(C(F)(F)F)cc2)nc2ccccc21 | nt | nt | -20% | nt | nt | 10%[46.1 µM]
O=C(COc1ccccc1-c1ccccc1)N/N=C/c1ccncc1 | ? | -3 | ? | ? | 1 | 23%
COc1ccc(C(=O)Nc2cc3c(cc2Cl)OCCCO3)cc1 | -25% | 45* | 26% | -10% | 94* | ?
CCCCNC(=S)NNC(=O)c1nn(C)c(C)c1Cl | 6% | 29* | 14% | -3% | 74* | -2%
COC(=O)c1cnn(-c2cc(Oc3ccccc3)ncn2)c1N | -1% | 23* | 55% | 2% | 27 | ?
Cc1ccc(C#N)c(SCc2ccccc2F)n1 | 4% | 7 | 8% | 0%[46.1 µM] | 21 | 18%
COc1ccc(-c2cc(=O)c3c(O)c(OC)c(O[C@@H]4OC(COC5OC(C)C(O)C(O)[C@@H]5O)C(O)C(O)C4O)cc3o2)cc1 (stereo partly specified) | nt | nt | -8% | nt | nt | nt
CC1(CCc2ccccc2)NC(=O)N(CC(=O)O)C1=O (stereo unspecified) | 11% | -4 | -7% | nt | -7 | nt
COc1ccccc1N1CCN(C(=O)c2sc3nc(-c4ccc(F)cc4)cn3c2C)CC1 | 4.5µM* | -3 | 0% | -3% | 11 | nt
CNC(=O)c1ccc(Nc2nnc(-c3ccc(C)c(S(=O)(=O)N4CCCCC4)c3)c3ccccc23)cc1 | nt | nt | 15% | nt | nt | -15%[46.1 µM]
COc1ccc(S(=O)(=O)Nc2ccc3c(c2)N(C(C)=O)CCC3)cc1F | nt | nt | 10µM* | nt | nt | ?
CCn1cc(CN2CCCC(CO)(Cc3cccc(Cl)c3)C2)cn1 (stereo unspecified) | 4% | 2 | 10% | -17%[46.1 µM] | 3 | -3%
O=C(c1ccco1)N1CCN(C(=O)c2ccc(COc3ccc4c(c3)CCC4)o2)CC1 | ? | 1 | ? | ? | -3 | 14µM*
CCCN1C2CCCC1CC(NC(=O)c1ccc(C(C)(C)C)cc1)C2 (stereo unspecified) | ? | 13* | 25% | nt | 81 | nt
Cc1ccccc1N1CCN(S(=O)(=O)CC23CCC(CC2=O)C3(C)C)CC1 (stereo unspecified) | -21% | -2 | ? | nt | -8 | nt
COc1cc(C(=O)NC(c2ccccc2)c2ccccc2)cc(OC)c1C | 17% | -4 | 9% | 2%[46.1 µM] | -2 | -16%
Cc1ccc2c(c1)CCCN2C(=O)c1cccs1 | -27% | -2 | 7% | 8% | -3 | -16%[14.3 µM]
CNC(=S)N/N=C/c1c(Cl)cccc1Cl | -2% | -2 | 8% | -2% | -4 | 7%
SMILES | HCV inh | CHX counter | FMDV inh | MARV entry inh | Shiga toxin inh | LASV entry inh
CCOC(=O)c1nn(-c2cccc(OC)c2)c2nc(Nc3ccccc3)cc(=O)n12 | 11µM* | -2 | -29% | 16% | -11 | -7%
Fc1ccccc1Cc1noc(CN2CCN(c3ccc(Cl)cn3)CC2)n1 | ? | 1 | -27% | ? | 0 | ?
[O-][N+]1=C2CCC/C(=N\O)C2=NC12CCCCC2 | 21% | -3 | nt | 28% | -7 | 9%
O=C(Nc1cccc(S(=O)(=O)Nc2ccccc2Cl)c1)c1ccc(Cl)nc1 | ? | 1 | 28µM* | ? | -3 | ?
Cn1ccsc1=NC(=O)c1ccc(Cl)cc1 | 14% | 39* | 0% | ? | 113* | 12%
COc1cc(NC(=O)c2cccc3c(-c4cccnc4)coc23)cc(OC)c1OC | nt | nt | 13µM* | nt | nt | nt
CCOc1ccc(NCc2nc3ccccc3n2CCOc2ccccc2)cc1 | ? | 38* | -23% | ? | 61* | ?
COc1ccc(N2CCN(C(=O)c3ccc(NS(=O)(=O)c4cccs4)cc3)CC2)cc1 | -11% | 27* | 37% | 20%[46.1 µM] | 63* | ?
COc1ccc(Nc2nc(N)c([N+](=O)[O-])c(NC3CCCCC3)n2)cc1 | 11µM* | -10 | ? | ? | -9 | ?
COc1ccc(C(=O)N(C)C2CCN(C)CC2)cc1S(=O)(=O)Nc1cc(Cl)ccc1Cl | 12% | -1 | 61% | nt | 23 | nt
O=C(C=Cc1ccco1)c1ccco1 | 16% | nt | 72% | -7% | nt | -15%
CCCS(=O)(=O)N1CCCC(C(=O)NC(C)c2ccc3c(c2)OCCO3)C1 (stereo unspecified) | 3% | -2 | ? | 5% | 7 | 1%
CC(C)(C)n1c(O)c2ccc(C(=O)N=NC(=O)c3ccccc3)cc2c1O | -15% | 27* | -6% | -11% | 33 | -7%
Cc1ccc(-c2nc3cc(NC(=O)C(C)C)ccc3o2)cc1 | ? | 73* | -34% | ? | 95* | 11µM*
CN(C)c1ccc(-c2nn3c(-c4ccc(Cl)cc4)nnc3s2)cc1 | 8% | 3 | -6% | 20% | 14 | -4%
COC(=O)c1ccc(NC(=O)c2cccc(C)c2[N+](=O)[O-])cc1 | -9% | 22* | 58% | nt | 49 | nt
CC(C)C[C@@H](CNCC(=O)[C@H](CC(C)C)NC(=O)c1[nH]cnc1C(=O)N[C@@H](C)CN)NC(=O)c1nc[nH]c1C(=O)N[C@@H](CC(C)C)C(=O)O | 14% | nt | -17% | nt | nt | nt
COc1cccc(C(=O)NCCCc2ccccc2)c1OC | 2% | nt | 20% | 22%[46.1 µM] | nt | 4%
Cc1cccc2[nH]c3c(N4CC=C(c5ccc(F)cc5)CC4)ncnc3c12 | 13µM* | 2 | 40µM* | 11µM* | -4 | ?
N#C/C(=C\c1ccc[nH]1)C(=O)c1ccccc1 | 16% | 33* | 35% | ? | 99* | -9%[46.1 µM]
CCOc1cc(C(=O)NC(=S)Nc2nc(C)cc(C)n2)cc(OCC)c1OCC | ? | 4 | -28% | nt | 3 | nt
O=C1CC(/C=C/c2cccnc2)=Nc2ccccc2N1 | -6% | 17* | -3% | ? | 30 | ?

Bioassay records as filed in PubChem BioAssay.
